D2 ag-1 = agonists of human D2 dopamine receptor; P14416; HEK293 T-REx D2 cells, calcium flux agonist mode; activation, % at 2 µM; 340,000 tested, 0.53% active; AID 485358;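 active = activation over 3 SD above normal in the single-dose calcium agonist read, cut at about 30% in these data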
Target sequence (P14416 whole entry, looked up): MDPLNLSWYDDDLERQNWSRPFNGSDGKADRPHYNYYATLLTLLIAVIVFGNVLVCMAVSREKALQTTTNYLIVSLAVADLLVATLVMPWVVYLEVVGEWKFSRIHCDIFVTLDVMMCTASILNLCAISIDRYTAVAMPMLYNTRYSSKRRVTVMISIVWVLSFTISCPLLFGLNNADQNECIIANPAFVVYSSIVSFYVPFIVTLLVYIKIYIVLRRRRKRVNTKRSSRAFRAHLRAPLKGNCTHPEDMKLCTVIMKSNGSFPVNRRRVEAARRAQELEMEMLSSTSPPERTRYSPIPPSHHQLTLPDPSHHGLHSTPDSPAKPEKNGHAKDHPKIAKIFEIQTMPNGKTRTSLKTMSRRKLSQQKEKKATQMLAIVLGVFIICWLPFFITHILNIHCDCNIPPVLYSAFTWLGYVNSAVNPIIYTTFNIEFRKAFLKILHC
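Calcium-flux readout, 1 cycle/sec over 180 s following compound pin transfer, in inducible HEK293 Trex D2 cells (force-coupled); dopamine controls included. Positive calcium responses during this window marked compounds as potential agonists.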
D2 antag = antagonizes the human D2 dopamine receptor; AID 485344; HEK293 TREx D2 cells, calcium flux, dopamine EC80; inhibition, % at 10 µM; 340,000 tested, 2% active; P14416; in the data active = inhibition above about 30%; inactive = below that, where a call was filed
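Calcium flux kinetic readout in an inducible HEK293 TREx D2 line plated overnight at 30 C. After 180 s compound exposure, an EC80 dopamine challenge follows with another 180 s kinetic read to detect antagonism.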
D2 PAM-1 = positive allosteric modulators of human D2 dopamine receptor; P14416; DiscoveRx D2 beta-arrestin cells, luminescence, 90 min; 100% = 57 uM dopamine signal; potentiation, % (no concentration beside the values); 360,000 tested, 0.23% active; AID 624464; in the data active = potentiation above about 50%
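D2 cells co-treated with compound plus 50 nM dopamine (EC20) for 90 min at 37 deg C to detect potentiation. Beta-arrestin recruitment was read as enzyme-fragment luminescence after 1 h at ambient temperature. Full response was set by 57 uM dopamine.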
D2 PAM-2 = positive allosteric modulators of human D2 dopamine receptor; P14416; HEK293 T-REx D2, calcium flux, EC20 dopamine potentiation; potentiation, % at 10 µM; 340,000 tested, 0.34% active; AID 485347;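 active = potentiation over 3 SD above the plate norm, cut at about 30% in these data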
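Calcium flux readout, no-wash dye, 1 read/s. Inducible HEK293 Trex D2 line, overnight 30 C. Compound alone 180 s (agonist flags), then EC20 dopamine, another 180 s to score potentiation.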
D2 ag-2 = human D2 receptor agonism in beta-arrestin assay | P14416 | DiscoveRx PathHunter D2 beta-arrestin, luminescence, 90 min; 100% = 57 uM dopamine signal | activation, % (test concentration not listed) | 360,000 tested, 0.084% active | AID 624465; in the data active = activation above about 40%
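DiscoveRx PathHunter D2 beta-arrestin cells (2,100/well) attached overnight, then compound-stimulated 90 min at 37 C in HBSS/10 mM HEPES/0.1% Tween-20 buffer; beta-galactosidase complementation read by luminescence after 1 h at ambient temperature. Dopamine 57 uM final (EC100) as control.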
Large screens that a line does not name were inactive. A selection: hits, their analogues and other compounds. The true share with any hit is near 2.4%.

COc1ccc([C@H]2CC(=O)C=C(c3ccc(C)c4ccccc34)C2)cc1	none
Cc1nc(COc2ccc(C(=O)NCc3ccccc3CN3CCCCC3)cc2)cs1	none
Cn1c(N)c(C(=O)CSc2nnc(-c3ccccc3F)n2N)c(=O)n(C)c1=O	D2 antag 34
N#CC1=C(N)C2=C(N3CCCCC3)CCCC2C1(C#N)C#N (configuration not stated)	none
CC1CCN(S(=O)(=O)c2ccc(NC(=O)CN3CCN(C)CC3)cc2)CC1	none
COCCNC(=O)CCCn1c(SCC(=O)Nc2ccc(F)cc2)nc2c(sc3ccccc32)c1=O	none (no result: D2 antag, D2 PAM-1, D2 ag-2)
Cc1ccc2c(c1)N(C(=O)N1CCC(C(=O)Nc3cccc(F)c3)CC1)CCO2	none (no result: D2 antag, D2 PAM-1, D2 ag-2)
Cc1cc(NC(=O)NC(=O)c2cccc(OC(F)(F)C(F)F)c2)n[nH]1	none
Cc1ccc(N=C(NOC(=O)c2ccccc2)c2nonc2N)c(C)c1	D2 PAM-1 95
CCOc1ccc(CCNC(=O)c2sc3nc4n(c(=O)c3c2C)CCC4)cc1OCC	D2 antag 30
COc1ccc(S(=O)(=O)N(C)C)cc1NC(=O)COC(=O)Cn1cnc2ccccc2c1=O	D2 antag 38
O=C1CCC2CN3CCc4c([nH]c5ccccc45)C3CC2C1 (configuration not stated)	none (no result: D2 ag-1, D2 antag, D2 PAM-2)
CCCCCCn1c(COc2ccccc2F)nnc1SCC(=O)c1c(N)n(C)c(=O)n(C)c1=O	D2 PAM-2 31.6 (no result: D2 PAM-1, D2 ag-2)
COc1ccc(C/C(N)=N/OC(=O)c2cccc([N+](=O)[O-])c2)cc1	D2 PAM-1 50.5
N#Cc1c(SCc2ccccc2)sc(C(=O)c2ccccc2)c1N	D2 antag 65.0
COc1ccc(NS(=O)(=O)c2cccc(NC(=O)NC3CCCCC3)c2)cc1	none
COc1cc(/C=C2/SC(=Nc3ccc(O)cc3)NC2=O)cc(OC)c1O	D2 ag-1 51.3
COc1ccc(CCNC(=O)C2CCN(c3nc4ccccc4nc3C(F)(F)F)CC2)cc1OC	none (no result: D2 antag, D2 PAM-1, D2 ag-2)
CCc1nnc(N/N=C/c2c(F)cccc2Cl)n1N	D2 ag-2 41
COc1ccc2c(c1)C1=NN(/C(C)=C/C(C)=O)C(c3ccc(F)cc3)C1CC2 (configuration not stated)	D2 PAM-1 51.4
CC1CCN(CCCCOc2ccccc2F)CC1	D2 antag 82
OCC(CO)(CO)N=Cc1c(O)ccc2ccccc12	D2 PAM-1 50
COc1ccc(Cn2ccc3nc(C)c(C(=O)N4CCN(c5cccc(OC)c5)CC4)cc3c2=O)cc1	none (no result: D2 antag, D2 PAM-1, D2 ag-2)
CCC(C)NC(=O)C1CCN(C(=O)c2ccccc2)CC1 (configuration not stated)	none
N#Cc1c(-c2ccccc2)cc(-c2ccccc2)nc1SCC(O)CS(=O)(=O)Cc1ccc(Cl)cc1 (configuration not stated)	none (no result: D2 antag, D2 PAM-1, D2 ag-2)
COCC(=O)Nc1cc(C(=O)Nc2ccccc2C)ccc1Cl	D2 antag 31.5
CCCC(c1nnnn1C(C)(C)CC)N(Cc1ccco1)Cc1cc2ccc(OC)cc2[nH]c1=O (configuration not stated)	D2 PAM-2 36
Cn1c(N2CCN(c3ccccn3)CC2)nc2c1c(=O)n(Cc1ccccc1Cl)c(=O)n2C	none (no result: D2 ag-1, D2 antag, D2 PAM-2)

Screening results from PubChem.
